Lassa entry – qHTS for Inhibitors of binding or entry into cells for Lassa Virus; Lassa virus pseudotyped entry inhibition, cell-based qHTS; Potency, µM (doses to about 49.2 µM), for the others: at the top dose activity change, negative = inhibition, most hits filed as inhibitors; actives 4.1% (n = 18,000)
Marburg entry – qHTS for Inhibitors of binding or entry into cells for Marburg Virus | Marburg virus pseudotype entry/binding inhibition, cell-based | Potency, µM (highest dose often 49.2 µM), without a hit: at the top dose activity change, negative = inhibition, actives largely listed as inhibitors | actives 6.5% (n = 18,000) | AID 720532, 2013
* = called active by the depositor; u = inconclusive; x = no result given; ! = not confirmed by another sample; [ ] = dose if it differs, or a comment. Only some compounds are listed: those with a hit (about 8.6% of all), similar ones and a draw of the others. Calls follow the shape of the full dose curve; tested in HEK293 cells. % is scaled to controls: 0 for no effect and ±100 for the full control effect; potency is read from the fitted curve at half-maximal effect.

SMILES	Lassa entry	Marburg entry
CC1CC2CCC(O2)C(C)C(=O)OC(C)CC2CCC(O2)C(C)C(=O)OC(C)CC2CCC(O2)C(C)C(=O)OC(C)CC2CCC(O2)C(C)C(=O)O1 (centres undefined)	1µM*	5µM*
COc1ccc(-c2ccc(-c3cc(=O)oc4cc(OC)c(OC)c(OC)c34)cc2)cc1OC	18µM*	0%
COC(=O)C1=C(C)N(Cc2ccccc2)C(=NCCc2cccnc2)NC1c1ccc(Br)cc1 (centres undefined)	-4%[8.59 µM]	4%[8.59 µM]
COc1cc2oc(=O)cc(-c3ccc(-c4cccc(N)c4)cc3)c2c(OC)c1OC	-21%	u
C=C(C)C[C@@]1(c2ccccc2)Oc2ccccc2C2=NCCN=C21	7%[8.59 µM]	-21%[8.59 µM]
CCN1C(=O)NC(c2cccc(F)c2)C(C(C)=O)=C1C (centres undefined)	-12%[8.59 µM]	u
Cc1ccccc1-c1cnc(-c2ccncc2)nc1C1CCCN(Cc2ccccc2O)C1 (centres undefined)	-28%	u
COC(=O)C1(C(=O)OC)C/C=C\C/C=C\c2ccccc2[C@@H]1C[N+](=O)[O-]	5%	4%
COc1cccc(CO[C@H]2C=C[C@@H](c3ccccc3)O[C@H]2CO)c1	-26%[8.59 µM]	-7%[8.59 µM]
Oc1ccc(/C=C/c2cc(O)cc(O)c2)cc1	7.9µM*	7.1µM*
COC(=O)N[C@@H](c1ccco1)[C@]1(C(C)=O)CCCC1=O	5%[8.59 µM]	u
C[C@H]1[C@@H](c2ccccc2)Oc2c(Cl)cccc2S(=O)(=O)N1Cc1ccc(F)cc1	14%	u
N=C1N=C(N)c2cc3ccccc3cc21	35µM*	20µM*
C[C@@H](CN1c2ccccc2Sc2ccccc21)N(C)C	-14%[17.8 µM]	10µM*
CSc1ccccc1C(=O)NCC1Cc2cc(F)cc(-c3cnccn3)c2O1 (centres undefined)	-10%	-5%
CCCOc1ccc2nc(NC(=O)OC)sc2c1	3.2µM*	17%
COc1ccc2c(c1)c(C1=C(c3c[nH]c4ccccc34)C(=O)NC1=O)cn2CCCN(C)C	u	7.1µM*
C[C@H]1CC[C@H]2C(=O)N(Cc3ccc(Cl)cc3)C[C@H](O)CN2[C@H]1c1ccc(Br)cc1	10%[8.59 µM]	-2%[8.59 µM]
CCCN1CCC=C(c2ccc(Nc3nc(Nc4ccccc4C(N)=O)c4cc[nH]c4n3)c(C)c2)C1	-1%	u
CN1CCCC(CN2c3ccccc3Sc3ccccc32)C1 (centres undefined)	28µM*	11µM*
O=C1[C@@H]2[C@H]3[C@H](O)[C@H](O)CC(=NOC[C@@H](O)COCc4ccco4)[C@@H]3CC[C@H]2C(=O)N1C[C@@H]1CCCO1	7%[8.59 µM]	u
C[C@@H]1C[C@H]2[C@@H]3CCC4=CC(=O)C=C[C@]4(C)[C@@]3(F)[C@@H](O)C[C@]2(C)[C@@]1(O)C(=O)COC(=O)c1cccc(S(=O)(=O)O)c1	-18%	22%
CC1=C(/C=C/C(C)=C/C=C/C(C)=C/C=C/C=C(C)/C=C/C=C(C)/C=C/C2=C(C)C[C@@H](O)CC2(C)C)C(C)(C)C[C@H](O)C1	28µM*	9%
COc1cccc2c1C(=O)c1c(O)c3c(c(O)c1C2=O)C[C@](O)(C(C)=O)C[C@H]3O[C@@H]1C[C@H](N)[C@H](O)[C@H](C)O1	1µM*	u
CCN1C(=O)c2ccccc2C1Nc1ccc(OCCN2CCCCC2)cc1 (centres undefined)	-10%	-23%
SMILES	Lassa entry	Marburg entry
Cc1nn(-c2ccc(F)cc2)c(C)c1CNC(=O)c1ccc(-n2cc(NC(=O)c3ccoc3)cn2)cc1	5%	21%
CCCCC(=O)OCC(=O)[C@]1(O)Cc2c(O)c3c(c(O)c2[C@@H](O[C@H]2C[C@H](NC(=O)C(F)(F)F)[C@H](O)[C@H](C)O2)C1)C(=O)c1c(OC)cccc1C3=O	2.8µM*	u
O=C(OC1Cc2c(O)cc(O)cc2OC1c1cc(O)c(O)c(O)c1-c1c(C2Oc3cc(O)cc(O)c3CC2OC(=O)c2cc(O)c(O)c(O)c2)cc(O)c(O)c1O)c1cc(O)c(O)c(O)c1 (centres undefined)	-2%	11µM*
CCCCC/C=C\C/C=C\C/C=C\CCCCCCC(=O)NC(C)C(=O)O (centres undefined)	3%	-4%
C=CCOC(=O)N[C@H](C(C(=O)OC)=C(C)NCc1ccccc1)c1ccc(C)cc1	x	47%[8.59 µM]
COc1ccc2c(c1)CO[C@H]([C@H](O)COC(C)=O)[C@H]2C=Cc1ccccc1	0%[8.59 µM]	-2%[8.59 µM]
COC1[C@@H](O[C@@H]2O[C@H](C)[C@@H](O[C@H]3C[C@@](C)(O)[C@H](OC(=O)CC(C)C)[C@H](C)O3)[C@H](N(C)C)[C@H]2O)[C@@H](CC=O)C[C@@H](C)[C@@H](O)/C=C/C=C/C[C@@H](C)OC(=O)C[C@H]1OC(C)=O (some centres undefined)	9%[17.8 µM]	7%[17.8 µM]
COc1ccc([C@]23Cc4cc(OC)c(OC)cc4[C@H](O2)c2c(c4ccccc4oc2=O)O3)cc1	22%[8.59 µM]	5%[8.59 µM]
COc1ccc(/C=C/c2cc(O)cc(O)c2)cc1	-3%	1%
CN1C(=O)[C@]23CC4=CC=C[C@H](O)[C@H]4N2C(=O)[C@@]1(CO)SS3	2.5µM*	1.4µM*
Cc1cc(C)c2c(CN(C)Cc3ccccc3)cc(=O)oc2c1	u	2.2µM*
CC(Cc1cccc(C(F)(F)F)c1)NCCCc1ccccc1 (centres undefined)	32µM*	14µM*
CC(C)CON=C1C[C@@H](O)[C@@H](O)[C@@H]2[C@H]3C(=O)N(C[C@@H]4CCCO4)C(=O)[C@@H]3CC[C@H]12	-8%[8.59 µM]	-10%[8.59 µM]
C=CCC1=C(C)C(OC(=O)C2C(C=C(C)C)C2(C)C)CC1=O (centres undefined)	28µM*	u
Cc1ccccc1-c1nc(NCCN2CCOCC2)c2ccccc2n1	-3%	-16%
COC(=O)C1=C(C)N(Cc2ccco2)C(=O)NC1c1ccco1 (centres undefined)	-26%[8.59 µM]	0%[8.59 µM]
COCCC(=O)NCC1Cc2cc(Cl)cc(-c3ccc4[nH]ccc4c3)c2O1 (centres undefined)	7.1µM*	7.1µM*
CC(C)(C)n1nc(-c2ccc(Cl)cc2)c2c(N)ncnc21	6%	39%
C[C@@H]1CCCN1[C@@H]1C[S+](=O)([O-])N[C@@H]1COCc1ccccc1	8%	14%
CSC[C@H]1CN(c2ccccc2)C(=O)[C@H]1CC(=O)Nc1ccccc1	17%	27%
COc1ccc(-c2ccc3c(n2)CCCN3CC(O)CN2CCCc3nc(C)c(C)cc32)cc1 (centres undefined)	12%[8.59 µM]	53%[8.59 µM]
COc1ccc(-c2nc3cc(C)ccc3cc2CN(C(=O)c2cccs2)C2CC2)cc1OC	u	-2%
C[C@]12CCC3C(CC[C@]4(O)CC(O)CC[C@@]34C=O)[C@]1(O)CCC2C1=CC(=O)OC1 (some centres undefined)	11µM*	10µM*
CC(=O)C1=CN(CCC=Cc2ccccc2)C(=O)NC1c1ccccc1 (centres undefined)	-20%[8.59 µM]	u
O=C1N(Cc2ccc(Br)cc2)c2cccc(Br)c2[C@@]12O[C@H](COc1ccccc1)CC1=CCCC12 (some centres undefined)	-18%[8.59 µM]	11%[8.59 µM]
CC1=C(O)C(=O)[C@H]2O[C@@H]2C1=O	11µM*	3%
O=S(=O)(O)c1ccc2nc(-c3ccccc3)[nH]c2c1	u	-1%
CC(=O)c1ccc2c(c1)N(CCCN1CCC(CCO)CC1)c1ccccc1S2	-30%[17.8 µM]	11µM*
CNC(=O)c1cncc(C=Cc2ccccc2Cl)c1	61%	15%
CC(C)OC(=O)[C@H](C)NC(=O)N1CCc2nc(COc3ccccc3)c3c(c2C1)CO[C@@H](C)C3	-31%[8.59 µM]	-36%[8.59 µM]
